Source: PubChem
CHT PAM: allosterically activates the human high affinity choline transporter; hit rate 0.49% among 310,000; B-score at 10 µM; CHT-expressing cells, membrane potential dye, choline EC20; stronger effect = higher value; LV-AA mutant CHT in HEK293 cells; Q9GZV3;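 active = initial fluorescence not abnormally high and integrated response B-score, plate-corrected, over 3 SD above library mean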
Target sequence (Q9GZV3 whole entry, looked up): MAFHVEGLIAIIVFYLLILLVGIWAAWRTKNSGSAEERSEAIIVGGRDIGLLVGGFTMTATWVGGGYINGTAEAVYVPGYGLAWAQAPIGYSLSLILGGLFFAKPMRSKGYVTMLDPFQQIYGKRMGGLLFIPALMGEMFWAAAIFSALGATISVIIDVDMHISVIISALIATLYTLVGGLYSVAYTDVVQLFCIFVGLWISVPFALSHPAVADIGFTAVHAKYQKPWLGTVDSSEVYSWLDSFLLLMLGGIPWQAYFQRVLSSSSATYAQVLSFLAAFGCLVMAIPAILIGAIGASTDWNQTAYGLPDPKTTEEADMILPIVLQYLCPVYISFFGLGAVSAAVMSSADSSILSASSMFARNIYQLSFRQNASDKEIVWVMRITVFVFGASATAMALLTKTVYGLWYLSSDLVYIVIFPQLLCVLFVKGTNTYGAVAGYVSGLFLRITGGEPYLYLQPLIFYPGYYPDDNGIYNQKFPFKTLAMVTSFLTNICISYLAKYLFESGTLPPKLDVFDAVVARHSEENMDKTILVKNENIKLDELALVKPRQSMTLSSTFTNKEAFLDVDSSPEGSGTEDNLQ
PGE2 EP2 inh: blocks the human prostaglandin E2 receptor EP2. P43116. C6 glioma cells expressing human EP2, cAMP TR-FRET; cells stimulated with saturating PGE2. inhibition, % at 25 µM. hit rate 0.52% among 260,000. AID 1422;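 active = percent inhibition above 40 after rounding to a whole number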;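 also: rat C6 glioma host cells with rolipram phosphodiesterase inhibitor present; the protocol text gives 20 µM as final concentration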
EP2 modulator: modulates human prostaglandin E2 receptor EP2 signaling | induction, % at 25 µM | P43116 | hit rate 0.83% among 260,000 | EP2-expressing cells, cAMP HTRF FRET, PGE2 co-stimulation;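 active = compounds whose cAMP rise, as percent of the full-agonist control response, exceeds 60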;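 also: rat C6 glioma line stably carrying human EP2 under a CMV promoter; the protocol text gives 20 µM as final concentration; 100% = response of wells given 1 µM PGE2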
CHT inh: human CHT choline transport inhibition. Q9GZV3. CHT-expressing cells, membrane potential dye, choline response; stronger effect = lower value. B-score at 10 µM. hit rate 0.86% among 310,000. AID 488975;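 active = B-score over 3 SD under the library average, and starting fluorescence ratio not unusually high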;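 also: choline stimulus applied at its EC90 after an EC20 pre-addition; B-score computed on integrated fluorescence ratio after choline addition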
CHT inh conf: human CHT inhibition, confirmatory screen | shares compounds with CHT inh | CHT-expressing cells, choline membrane potential dye; LV-to-AA substituted CHT, HEK293 cells | CHT activity remaining % of control (stronger effect = lower value), % at 10 µM | hit rate 70% among 2,400 | AID 493221;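 active = choline transporter activity left, mean of duplicates at 10 µM, below buffer-only control mean minus 3 SD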;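 also: depolarization triggered by choline at its EC90 following an EC20 pre-addition; 0% = hemicholinium-3 full block and 100% = buffer-only control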
HEK293 CHT ctr: activity in parental HEK293 cells lacking CHT | shares compounds with CHT inh | membrane potential dye, choline response; active = decrease or increase beyond buffer ±3SD | membrane potential ratio readout (active if shifted either direction beyond buffer ±3SD; no single direction) at 10 µM | hit rate 4% among 2,400 | AID 493222;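 also: parental cells lack the transporter so any hit is non-specific; ratio is peak minus trough fluorescence over baseline after EC90 choline challenge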
Starred values were filed as active, the others as inactive; i = inactive; . = no result shown. An excerpt weighted towards active compounds, which were near 2% of everything screened.

SMILES	CHT PAM	PGE2 EP2 inh	EP2 modulator	CHT inh	CHT inh conf	HEK293 CHT ctr
O=C(NCCCN1CCOCC1)C(=O)NCC1COc2ccccc2O1 (stereo unspecified)	.	7.4	13.3	.	.	.
CCOC(=O)c1ccc2c(c1)[nH]c(=S)n2CC	i	27.9	8.0	-5.08*	56.0%*	i
CCOC(=O)Cc1csc(NC(=O)CSc2nc(C3CC3)nc3ccccc23)n1	.	6.7	-2.6	.	.	.
CCCC(=O)Nc1c2c(nn1-c1ccc(C)cc1)CS(=O)(=O)C2	i	.	.	-6.1*	i	i
COc1ccc(OC)c2c(C)cc(N3CCCCCC3)nc12	i	.	.	i	.	.
CC(C)[C@H](NC(=O)c1ccccc1)C(=O)OCC(=O)c1ccc2c(c1)NC(=O)CO2	i	1.0	-28.7	-8.97*	32.6%*	i
O=C(Nc1ccc(S(=O)(=O)NCC2CCCO2)cc1)c1ccc(Cl)cc1[N+](=O)[O-] (stereo unspecified)	i	7.9	10.7	-15.9*	0.4%*	i
Cc1ccc(CNC(=O)c2ccccc2NS(=O)(=O)c2ccc(Cl)nc2)cc1	i	.	.	-5.75*	54.0%*	i
CN1Cc2sc(NC(=S)NC(=O)c3ccccc3)c(C#N)c2CC1(C)C	i	7.1	-21.5	i	.	.
N#CC(c1ccc(F)cc1)c1ccc(C(=O)c2ccccc2)cc1 (stereo unspecified)	i	8.7	1.7	i	.	.
Cc1nn(CC(=O)NCc2ccc(F)cc2)c(=O)c2cc3ccsc3n12	.	.	-14.2	.	.	.
CCc1ccc2[nH]c(=O)c(CN(CCN3CCOCC3)C(=S)NCCOC)cc2c1	.	6.0	-16.9	.	.	.
CCOC(=O)c1c(C)nc2ccc(Cl)cc2c1-c1ccccc1	i	2.4	33.5	i	.	.
N#Cc1nc(Cc2cccc3ccccc23)oc1NCCCN1CCOCC1	i	15.5	24.5	-5.7*	69.1%*	i
CCC1COCCS(=O)(=O)N1Cc1ccccc1 (stereo unspecified)	i	.	.	i	.	.
Cc1nnc(SCc2nnc(-c3cccs3)o2)n1C	i	4.5	-0.6	-7.02*	i	i
Cc1cccn2c(=O)c(C=O)c(N3CCCCCC3)nc12	i	9.4	-16.0	-6.4*	i	i
Cn1c2ccccc2c2cnn(CC(=O)NCCCN3CCN(c4ccccc4F)CC3)c(=O)c21	i	.	.	-5.49*	i	i
O=C(c1nc2ccccc2s1)C1CCN(C(=O)CCc2ccc(-c3ccccc3)o2)CC1	.	.	-62.9	.	.	.
C/C(=N\N=C(N)N)c1ccc(Cl)c(Cl)c1	i	4.5	-26.2	-11.2*	18.7%*	i
CCc1ccccc1NC(=O)C(=O)NCC1CCCO1 (stereo unspecified)	.	5.6	-28.7	.	.	.
Cc1ccc(CN(CCCn2ccnc2)Cc2cc(F)cc(F)c2)s1	.	5.2	27.7	.	.	.
O=C(c1cccc(-c2nnc(-c3ccccc3)o2)c1)N1CCCCC1	i	7.2	-17.0	-6.34*	i	i
CCOc1cc2[nH]c(=S)n(C3CC3)c(=O)c2cc1OCC	i	8.3	-23.9	i	.	.
O=C(CN1CCOCC1)N1CCN(S(=O)(=O)c2ccccc2)C1c1ccccc1 (stereo unspecified)	i	0.8	7.8	-6.9*	i	-9.76*
SMILES	CHT PAM	PGE2 EP2 inh	EP2 modulator	CHT inh	CHT inh conf	HEK293 CHT ctr
Cc1ccc(C)c(NC(=O)COc2ccc(N3CC(C(N)=O)CC3=O)cc2)c1 (stereo unspecified)	.	10.8	9.5	.	.	.
O=C(NCCCN1CCCC1)c1ccc2c(c1)N(Cc1ccccc1)CCS2	i	13.8	-22.4	-5.41*	36.3%*	3.96*
CC(=O)c1ccc(N(C(=O)CS(=O)CC(=O)Nc2ccc(F)cc2)C(C(=O)NC2CCCCC2)c2cccs2)cc1 (stereo unspecified)	i	4.6	13.5	i	.	.
C[C@@H](NCCc1ccc(O)cc1)[C@@H](O)c1ccc(O)cc1	i	9.3	17.2	-4.95*	47.3%*	i
CCc1ccc(Nc2n[n+](-c3ccccc3)c(-c3ccc(C(=O)O)cc3)s2)cc1	i	.	.	i	.	.
O=C(Nc1ccc(N2CCCC2)cc1)c1ccccc1F	i	23.4	14.8	i	.	.
